Laboratory results from PubChem BioAssay AID624137 (Broad Institute, 2012).
Screen size: about 31,000 compounds; about 360 (1.2%) were called active. No rule for the calls is given here. Many of the other results were omitted from the sample, so actives are more common in it than they were.

The molecules below were run against DNA-binding protein inhibitor ID-4 (Homo sapiens) (UniProt P47928) (assay: PubChem AID 624137). Settings: small molecule microarray, Flag-ID4 binding, fluorescence F/B.
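Also: a binder raises fluorescence above local background on the spot.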

Chain of DNA-binding protein inhibitor ID-4 (Homo sapiens) (P47928 whole entry, looked up): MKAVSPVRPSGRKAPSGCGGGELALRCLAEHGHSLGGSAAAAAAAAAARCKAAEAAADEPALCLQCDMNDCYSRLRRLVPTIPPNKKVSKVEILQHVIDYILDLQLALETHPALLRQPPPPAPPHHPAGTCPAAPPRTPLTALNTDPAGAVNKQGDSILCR

Q: For `COc1ccccc1-c1cnc2c(c1)C(=O)N([C@@H](C)CO)C[C@@H](C)[C@H](CN(C)Cc1cccnc1)O2`, which outcome is on record?
A: inactive

Q: With `C[C@H](CO)N1C[C@H](C)[C@H](CN(C)CC2CCCC2)Oc2ncc(-c3ccc(F)cc3)cc2C1=O` as the molecule, how does the outcome read?
A: inactive

Q: With `C[C@@H]1CN([C@H](C)CO)C(=O)c2cc(C#CC3CC3)cnc2O[C@@H]1CN(C)Cc1ccccn1` as the molecule, how does the outcome read?
A: inactive

Q: How did the outcome turn out when `C[C@H](CO)N1C[C@H](C)[C@@H](CN(C)C(=O)C2CC2)Oc2ncc(-c3cccc(F)c3)cc2C1=O` was run?
A: inactive

Q: With `C[C@@H]1CN([C@H](C)CO)C(=O)c2cc(C#CC3CCCC3)cnc2O[C@H]1CN(C)S(C)(=O)=O` as the molecule, how does the outcome read?
A: inactive

Q: With `CC(C)NC(=O)N(C)C[C@@H]1Oc2c(cccc2N(C)C)C(=O)N([C@@H](C)CO)C[C@H]1C` as the molecule, how does the outcome read?
A: active

Q: How did the outcome turn out when `CCC(=O)N(C)C[C@H]1Oc2ncc(-c3ccc(C)cc3)cc2C(=O)N([C@@H](C)CO)C[C@@H]1C` was run?
A: inactive

Q: For `COc1ccccc1-c1cnc2c(c1)C(=O)N([C@H](C)CO)C[C@@H](C)[C@@H](CN(C)Cc1ccncc1)O2`, which outcome is on record?
A: inactive

Q: Which outcome does the source give for `c1ccc2[nH]c(CSc3nc4ccccc4[nH]3)nc2c1` here?
A: inactive

Q: For `O=C(O)/C(=C/C(=O)c1ccc(F)cc1)Nc1ccc2[nH]c(=O)[nH]c2c1`, which outcome is on record?
A: inactive

Q: Which outcome does the source give for `COc1cccc(/C=C(\C#N)C(=O)Nc2c(C)n(C)n(-c3ccccc3)c2=O)c1` here?
A: inactive

Q: With `O=C(CN1C(=O)c2ccccc2S1(=O)=O)Nc1ccc(F)c(F)c1` as the molecule, how does the outcome read?
A: inactive

Q: For `C[C@@H]1CN([C@@H](C)CO)S(=O)(=O)c2ccc(C#CCN(C)C)cc2O[C@@H]1CN(C)CC1CC1`, which outcome is on record?
A: inactive

Q: For `C[C@@H]1CN([C@@H](C)CO)C(=O)Cc2cc(NC(=O)Cc3ccccc3)ccc2O[C@H]1CN(C)Cc1ccc(C(=O)O)cc1`, which outcome is on record?
A: active

Q: With `CC(=O)N(C)C[C@@H]1Oc2ncc(C#CCc3ccccc3)cc2C(=O)N([C@H](C)CO)C[C@H]1C` as the molecule, how does the outcome read?
A: inactive

Q: `O=C(CSc1nc(O)cc(=O)n1-c1ccccc1F)Nc1ccc(Cl)cc1Cl` was tested. Which outcome did it give?
A: inactive

Q: With `CC(C)NC(=O)N(C)C[C@H]1Oc2ncc(C#CC3CC3)cc2C(=O)N([C@H](C)CO)C[C@@H]1C` as the molecule, how does the outcome read?
A: inactive

Q: With `COc1cc(NC(=O)COc2ccccc2Br)c(OC)cc1Cl` as the molecule, how does the outcome read?
A: inactive

Q: With `C[C@H]1CN([C@@H](C)CO)S(=O)(=O)c2ccc(-c3cccc(F)c3)cc2O[C@@H]1CN(C)C` as the molecule, how does the outcome read?
A: inactive

Q: `O=C(C[C@@H]1CC[C@@H](NS(=O)(=O)c2ccc(F)cc2)[C@H](CO)O1)NCc1ccc(Cl)c(Cl)c1` was tested. Which outcome did it give?
A: inactive

Q: `CCOC(=O)c1c(NC(=O)C(C)Oc2ccc3c(C)cc(=O)oc3c2)sc2c1CCC2` (stereo unspecified) was tested. Which outcome did it give?
A: inactive

Q: How did the outcome turn out when `C[C@H](O)C#Cc1cnc2c(c1)C(=O)N([C@H](C)CO)C[C@@H](C)[C@H](CN(C)CC1CCCCC1)O2` was run?
A: inactive

Q: `C[C@@H]1CN([C@@H](C)CO)C(=O)c2cc(/C=C/c3ccccc3)cnc2O[C@@H]1CN(C)C(=O)CN(C)C` was tested. Which outcome did it give?
A: inactive

Q: How did the outcome turn out when `CC(C)NC(=O)N(C)C[C@@H]1Oc2c(cccc2N(C)C)C(=O)N([C@H](C)CO)C[C@@H]1C` was run?
A: inactive

Q: For `C[C@@H]1CN([C@@H](C)CO)C(=O)Cc2cc(NC(=O)Cc3cn(C)c4ccccc34)ccc2O[C@H]1CN(C)Cc1ccc(C(=O)O)cc1`, which outcome is on record?
A: inactive

Q: With `CC(C)CC#Cc1cnc2c(c1)C(=O)N([C@@H](C)CO)C[C@H](C)[C@@H](CN(C)C(=O)c1ccc(F)cc1)O2` as the molecule, how does the outcome read?
A: inactive

Q: Which outcome does the source give for `N#Cc1c(NC(=O)CCn2cnc3ccccc3c2=O)sc2c1CCCC2` here?
A: inactive

Q: How did the outcome turn out when `C[C@H](CO)N1C[C@H](C)[C@@H](CN(C)Cc2ccccn2)Oc2ncc(C3=CCCC3)cc2C1=O` was run?
A: inactive

Q: How did the outcome turn out when `C[C@H]1CN([C@@H](C)CO)C(=O)c2cc(C3=CCCC3)cnc2O[C@@H]1CN(C)Cc1cccnc1` was run?
A: inactive

Q: `C[C@@H]1CN([C@H](C)CO)C(=O)c2cc(C#Cc3cccc(F)c3)cnc2O[C@H]1CN(C)Cc1ccccn1` was tested. Which outcome did it give?
A: inactive

Q: `COc1cccc(S(=O)(=O)N[C@H]2C=C[C@H](CC(=O)NC3Cc4ccccc4C3)O[C@H]2CO)c1` was tested. Which outcome did it give?
A: inactive

Q: With `CCCC#Cc1ccc2c(c1)O[C@@H](CN(C)CCC)[C@@H](C)CN([C@H](C)CO)S2(=O)=O` as the molecule, how does the outcome read?
A: inactive

Q: `CCCNC(=O)C[C@@H]1C[C@@H]2c3cc(N(C)C)ccc3O[C@@H]2[C@H](CO)O1` was tested. Which outcome did it give?
A: inactive

Q: How did the outcome turn out when `CC(C)CC#Cc1cnc2c(c1)C(=O)N([C@H](C)CO)C[C@H](C)[C@@H](CN(C)Cc1ccccc1C(=O)O)O2` was run?
A: inactive

Q: How did the outcome turn out when `O=C(C[C@@H]1C=C[C@@H](NC(=O)c2ccccn2)[C@@H](CO)O1)NCc1cc(F)cc(F)c1` was run?
A: inactive

Q: For `N#Cc1c(NC(=O)C2CC(Cl)=CCC2C(=O)O)sc2c1CCC2` (stereo unspecified), which outcome is on record?
A: active

Q: Which outcome does the source give for `O=C(C[C@H]1C=C[C@@H](NC(=O)CC2CC2)[C@H](CO)O1)NCc1ccc(-c2ccccc2)cc1` here?
A: inactive

Q: `C[C@H](CO)N1C[C@H](C)[C@H](CN(C)C(=O)Nc2ccc(F)cc2)Oc2ccc(NC(=O)Cc3cn(C)c4ccccc34)cc2CC1=O` was tested. Which outcome did it give?
A: active

Q: How did the outcome turn out when `O=C(C[C@@H]1C=C[C@H](NC(=O)CCN2CCCCC2)[C@H](CO)O1)NCc1ccc(Cl)c(Cl)c1` was run?
A: inactive

Q: Which outcome does the source give for `Cc1ccccc1-c1cnc2c(c1)C(=O)N([C@@H](C)CO)C[C@@H](C)[C@@H](CN(C)CC1CCOCC1)O2` here?
A: inactive

Q: How did the outcome turn out when `CC(=O)N(C)C[C@H]1Oc2ncc(-c3cccc(F)c3)cc2C(=O)N([C@@H](C)CO)C[C@H]1C` was run?
A: inactive

Q: Which outcome does the source give for `O=C(C[C@@H]1CC[C@H](NC(=O)Nc2cc(F)ccc2F)[C@H](CO)O1)NCc1ccncn1` here?
A: inactive

Q: Which outcome does the source give for `C[C@@H]1CN([C@@H](C)CO)C(=O)Cc2cc(NC(=O)CCC(F)(F)F)ccc2O[C@@H]1CN(C)C(=O)Nc1cccc2ccccc12` here?
A: inactive

Q: Which outcome does the source give for `C[C@@H]1CN([C@@H](C)CO)C(=O)c2cc(-c3ccccc3F)cnc2O[C@@H]1CN(C)Cc1cccc(F)c1` here?
A: inactive

Q: Which outcome does the source give for `C[C@@H]1CN([C@H](C)CO)C(=O)c2cc(-c3ccccc3F)cnc2O[C@H]1CN(C)C(=O)CN(C)C` here?
A: inactive

Q: `CC(C)C#Cc1ccc2c(c1)O[C@H](CN(C)Cc1ccccc1)[C@H](C)CN([C@@H](C)CO)S2(=O)=O` was tested. Which outcome did it give?
A: inactive

Q: For `CCCN(C)C[C@H]1Oc2cc(-c3ccc(C)cc3)ccc2S(=O)(=O)N([C@H](C)CO)C[C@H]1C`, which outcome is on record?
A: inactive

Q: For `CCCN(C)C[C@@H]1Oc2cc(C#CC3CCCCC3)ccc2S(=O)(=O)N([C@@H](C)CO)C[C@@H]1C`, which outcome is on record?
A: inactive

Q: With `C[C@H]1CN([C@@H](C)CO)C(=O)c2ccccc2-c2ccccc2CO[C@@H]1CN(C)C(=O)CCN(C)C` as the molecule, how does the outcome read?
A: inactive

Q: For `O=C(C[C@@H]1C=C[C@H](NC(=O)CN2CCOCC2)[C@@H](CO)O1)NCc1cccc(F)c1`, which outcome is on record?
A: inactive

Q: For `CCCN(C)C[C@@H]1Oc2cc(-c3ccc(C)cc3)ccc2S(=O)(=O)N([C@@H](C)CO)C[C@H]1C`, which outcome is on record?
A: inactive

Q: `Cc1noc(C)c1NC(=O)N[C@H]1CC[C@H](CC(=O)N2CCCCC2)O[C@@H]1CO` was tested. Which outcome did it give?
A: inactive

Q: How did the outcome turn out when `O=C(C[C@@H]1CC[C@H](NC(=O)C2CC2)[C@H](CO)O1)NCc1ccccc1Cl` was run?
A: inactive

Q: For `C[C@H]1CN([C@@H](C)CO)S(=O)(=O)c2ccc(C3=CCCC3)cc2O[C@H]1CN(C)Cc1cccc(C(=O)O)c1`, which outcome is on record?
A: inactive

Q: `CN(C)C(=O)C[C@H]1CC[C@@H](NC(=O)Nc2cccc(F)c2)[C@H](CO)O1` was tested. Which outcome did it give?
A: inactive

Q: For `COCC(=O)Nc1ccc2c(c1)[C@H]1C[C@H](CC(=O)NCc3cccnc3)O[C@H](CO)[C@H]1O2`, which outcome is on record?
A: inactive

Q: Which outcome does the source give for `CN(C)C(=O)C[C@H]1C[C@@H]2c3cc(NC(=O)CC4CC4)ccc3O[C@@H]2[C@@H](CO)O1` here?
A: inactive

Q: With `C[C@H](CO)N1C[C@H](C)[C@H](CN(C)C)Oc2cc(C#CC3CC3)ccc2S1(=O)=O` as the molecule, how does the outcome read?
A: inactive

Q: Which outcome does the source give for `CC(C)c1cn(CC[C@@H]2CC[C@@H](NC(=O)C3CCC3)[C@@H](CO)O2)nn1` here?
A: inactive

Q: How did the outcome turn out when `C[C@H](CO)N1C[C@H](C)[C@@H](CN(C)C(=O)c2cnccn2)Oc2ncc(-c3ccccc3F)cc2C1=O` was run?
A: inactive
